Mdm2 MdmX PPI – disrupts the human Mdm2-MdmX interaction. 3% of 330,000 active. SaOS-2 split-luciferase Mdm2/MdmX complementation, luminescence. inhibition, % at 8 µM. O15151+Q00987;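 active = inhibition of at least 50% at 8 µM in the primary screen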
Jurkat NFkB inh – lowers PMA/ionomycin-induced NF-kB signal in Jurkat cells; PMA/ionomycin-induced NF-kB luciferase reporter, luminescence; inhibition, % at 4 µM; 0.53% of 330,000 active; in the data active = inhibition above about 50%
aSyn UTR inh – MLPCN primary screen, SNCA 5' untranslated region; inhibition, % (tested at 7.5 µM); AID 1813; 0.82% of 300,000 active; alpha-synuclein 5'UTR reporter, inhibitor activity; in the data active = inhibition above about 60%; inconclusive = no clear call, values can overlap the other calls;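 note: H4 neuroglioblastoma cells stably carrying SNCA 5'UTR luciferase fusion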
697 NFkB inh – lowers PMA/ionomycin-induced NF-kB signal in 697 B cells; 0.33% of 330,000 active; 697 B-cell NF-kB luciferase reporter, 16 h; inhibition, % at 4 µM; AID 435022; in the data active = inhibition above about 35%
KLF5 inh – suppresses KLF5 promoter-driven expression; DLD-1 KLF5 promoter-luciferase reporter, luminescence; inhibition, % at 5 µM; 0.23% of 290,000 active; AID 1700;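 active = inhibition above a per-plate limit of that plate's mean compound inhibition plus 3 SD, cut at about 60% in these data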;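 note: higher means less KLF5 promoter-driven luciferase light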
Gli-Sufu antag – antagonists of Gli-Sufu signaling; Sufu-KO-LIGHT fibroblasts, Gli luciferase reporter luminescence; inhibition, % at 5 µM; 0.74% of 340,000 active;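 active = inhibition above about 55%, limit read from the data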
Mdm2-MdmX conf – human Mdm2/MdmX binding inhibition, confirmed | AID 489028 | inhibition, % at 8 µM | shares compounds with Mdm2 MdmX PPI | luminescent assay | 55% of 10,000 active; in the data active = inhibition above about 40%
FLuc counter – inhibits full-length luciferase, flagging false Mdm2/MdmX hits; shares compounds with Mdm2 MdmX PPI; SaOS-2 full-length luciferase counterscreen, luminescence; inhibition, % at 8 µM; 77% of 6,200 active; AID 504607;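 active = mean inhibition at 8 µM reaching about 37%, which flags the compound as non-specific, limit read from the data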;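 note: p53-null SaOS-2 cells with luciferase driven by a doxycycline-inducible promoter; compound on cells about two nights before reading with doxycycline added after day one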
Large screens that a line does not name were inactive (follow-up assays come after a bar, where shown). Hits are enriched below; roughly 4.1% of the tested compounds scored in any of these assays.

COc1ccc(CNC(=O)COC(=O)c2cccn2C)cc1	none (no result: aSyn UTR inh, KLF5 inh)
Cc1cc(C)n(-c2nc(N(c3ccccc3)c3ccccc3)nc(-n3nc(C)cc3C)n2)n1	Mdm2 MdmX PPI 100, aSyn UTR inh inconclusive | Mdm2-MdmX conf 100 | FLuc counter 58
CCOc1cc(-c2cc(-c3ccccc3)nc(N)c2C#N)ccc1O	Mdm2 MdmX PPI 76.2 | Mdm2-MdmX conf 60.9 | FLuc counter 95.2
C[C@@H](NC(=O)c1nc[nH]c1C(=O)NCc1ccccc1)c1ccccc1	none (no result: aSyn UTR inh, KLF5 inh)
O=C(Nc1cc(Cl)ccc1Cl)c1ccc(-c2ccccc2)cc1	none
COc1ccc(-c2sc3cc(OC)c(OC)cc3c2-c2ccc(O)cc2)cc1	Mdm2 MdmX PPI 53 (no result: aSyn UTR inh, KLF5 inh) | Mdm2-MdmX conf inactive
COc1ccc(C(CC(=O)O)NC(=O)COc2cc(C)ccc2C)cc1OC (stereo not given)	none
O=C(CCc1ccccc1)N/N=C/c1cc(Br)ccc1O	Mdm2 MdmX PPI 71.4 | Mdm2-MdmX conf 68.7 | FLuc counter inactive
CCN(CC(=O)NCc1ccc(Cl)cc1)C(=O)CSCC(=O)Nc1cccc(C)c1	none
O=C(Nc1ccc(Cl)cc1)/C(=C/c1cccc(O)c1)c1nc2ccccc2s1	Mdm2 MdmX PPI 100 | Mdm2-MdmX conf 100 | FLuc counter 51
COCCn1c(N)c(S(=O)(=O)c2cccs2)c2nc3ccccc3nc21	none
CN(C)CCCN(C(=O)c1ccc(C(=O)c2ccccc2)cc1)c1nc2cc3c(cc2s1)OCCO3	Mdm2 MdmX PPI 53 | Mdm2-MdmX conf inactive | FLuc counter 87
CCN1CCN(c2cc(C)c3cc(NC(=S)N4CCOCC4)ccc3n2)CC1	none
CN(C)/C=C/C(=O)c1ccc2noc(-c3cccc(F)c3)c2c1	Mdm2 MdmX PPI 53 | Mdm2-MdmX conf inactive
CCOc1ccc2nc(N/C(N)=N/C(=S)Nc3cccc(C)c3)nc(C)c2c1	none
Cc1ccc(OCCCCNC2CCCC(C)C2C)c(C)c1 (stereo not given)	Mdm2 MdmX PPI 56 | Mdm2-MdmX conf inactive
COc1ccc(-c2[nH]ncc2CN2CCN(c3ccc(F)cc3)CC2)cc1	none (no result: Gli-Sufu antag)
COc1cccc2cc(C(=O)Nc3cc(C)cc(C)c3)/c(=N/NS(=O)(=O)c3ccccc3)oc12	Mdm2 MdmX PPI 78 | Mdm2-MdmX conf inactive
Cc1ccc(-n2c(-c3ccccc3)cc(/C=N/NC(=O)CC#N)c2-c2ccccc2)cc1	Mdm2 MdmX PPI 54.7 (no result: Gli-Sufu antag) | Mdm2-MdmX conf inactive
COc1ccc(-c2onc3ccc(Br)cc23)cc1	none
CCc1ccc(N(CC(=O)Nc2nc3ccc(C)cc3s2)S(=O)(=O)c2c(C)noc2C)cc1	Mdm2 MdmX PPI 60 | Mdm2-MdmX conf inactive
Cc1ccc2sc(N(CCCN(C)C)C(=O)c3ccc(S(=O)(=O)N(C)C4CCCCC4)cc3)nc2c1C	Mdm2 MdmX PPI 99 (no result: KLF5 inh) | Mdm2-MdmX conf 54 | FLuc counter 67
COc1cc2c(cc1NC(=S)NC(=O)/C=C/c1ccco1)oc1ccccc12	Mdm2 MdmX PPI 50 | Mdm2-MdmX conf inactive
COc1ccc(C(=O)OCC(=O)c2ccc3c(c2)NC(=O)CO3)cc1S(=O)(=O)N1CCOCC1	none (no result: aSyn UTR inh, KLF5 inh)
COc1cc2nc(SCC(=O)NCc3ccco3)n(Cc3ccc(Cl)cc3)c(=O)c2cc1OC	Mdm2 MdmX PPI 78 | Mdm2-MdmX conf inactive
Cc1cc(-c2n[nH]c(=S)n2Cc2ccco2)n(C)n1	Mdm2 MdmX PPI 62 | Mdm2-MdmX conf inactive
CN1CCN(C(c2ccc(F)cc2)c2ccc3cccnc3c2O)CC1 (stereo not given)	none (no result: Mdm2 MdmX PPI, Jurkat NFkB inh, aSyn UTR inh, 697 NFkB inh, KLF5 inh)
CCOc1ccc(CCNC(=O)CCc2nnc3ccc(N4CCCCC4)nn23)cc1OCC	none
CNS(=O)(=O)c1cccc(C(=O)OCC(=O)Nc2ccc3ccccc3c2)c1	none (no result: aSyn UTR inh, KLF5 inh)

From PubChem BioAssay
